Measurements published in PubChem BioAssay AID504441 (Broad Institute, 2011).
The whole screen tested about 310,000 compounds, of which about 1,300 (0.42%) were called active. The full list was thinned out, with actives kept by preference. Unmarked numbers belong to inactive results. Cut-off read from the data, not from the text of the source: active = inhibition above about 50%; inactive = the rest.

What follows are compounds tested against Dual specificity tyrosine-phosphorylation-regulated kinase 1A (Rattus norvegicus) (UniProt Q63470) (assay: rat Dyrk1A kinase inhibitors, primary screen, biochemical, single point, plate reader (AID 504441;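 note: plate controls were vehicle with enzyme for no effect and no enzyme for full effect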)). Conditions: ADP-Glo luminescence, NFATc1 peptide, at 12.5 µM, stronger effect = higher value.

Row | Structure (SMILES) | inhibition
1 | Cc1ccc(S(=O)(=O)n2oc(=O)c(C3CCCCC3)c2N)cc1 | -0.128%
2 | Cc1nc(N)nc(SCc2ccc([N+](=O)[O-])cc2)c1N | -3.28%
3 | CCc1cc2c(NC3CCCC3)ncnc2s1 | 53.2% (active)
4 | COC[C@@H]1NS(=O)(=O)c2ccc(Br)cc2O[C@H]1c1ccccc1 | 7.26%
5 | CC(=O)OC1CCC2C3CCC4=C(CC(F)C(=O)C4)C3CCC12C (stereo not drawn) | -2.02%
6 | CCOc1ccc(S(=O)(=O)N2CCN(C(=O)c3oc4ccccc4c3C)CC2)cc1 | 3.49%
7 | CCN1C(=NCCc2cccnc2)N[C@@H](c2ccccc2)C(C(=O)OC)=C1C | 53.7% (active)
8 | CCOC(=O)N(Cc1ccccc1)C1CC1 | -0.945%
9 | O=c1c2ccccc2ncn1CCc1ccncc1 | 7.95%
10 | CCN(CC)c1ccc(NC(=O)CCc2nnc3ccc(N4CCCCC4)nn23)c(C)c1 | 59.6% (active)
11 | NC(CSC1(c2ccccc2)c2ccccc2-c2ccccc21)C(=O)O (stereo not drawn) | -0.913%
12 | CC(NC(=O)c1ccccc1)C(=O)OCC(=O)Nc1cccc(S(=O)(=O)N2CCCC2)c1 (stereo not drawn) | 1.68%
13 | O=C(Cc1ccc(Cl)c(Cl)c1)Nc1ccc(SC(F)F)cc1 | -0.116%
14 | N#Cc1cccc(CN2CCC(=O)N([C@H](CO)c3ccccc3)CC2)c1 | 50.1% (active)
15 | CC(=O)Nc1cccc(-c2csc(Nc3cccc(C)n3)n2)c1 | 9.85%
16 | COc1ccc(C(=O)N(C)Cc2ccc(OC)c(OC)c2OC)cc1S(=O)(=O)N1CCOCC1 | -3.97%
17 | COc1ccc(N=C2C=CC(=O)O2)cc1 | 7.98%
18 | N=C1C(c2nc3ccccc3s2)=C(O)CN1NC(=O)c1ccc([N+](=O)[O-])cc1 | 46.9%
19 | Cc1noc(C)c1-c1ccc2ncnc(NC(C)c3ccco3)c2c1 (stereo not drawn) | 58% (active)
20 | O=C(NC1=CC(=O)c2ccccc2C1=O)c1ccccc1 | -0.529%
21 | O=C(Cc1ccc(S(=O)(=O)N2CCOCC2)s1)Nc1ccc(Br)c(C(F)(F)F)c1 | 0.772%
22 | COc1cccc2c(O)cc(=O)n(C)c12 | 26.6%

Row | Structure (SMILES) | inhibition
23 | CSc1ncnc2c1ncn2CC(=O)C1CCC2C3CCC4=CC(=O)CCC4(C)C3CCC12C (stereo not drawn) | 5.41%
24 | Cc1cc(NC(=O)C(C)SCC(=O)Nc2cccc(S(=O)(=O)N3CCCCCC3)c2)no1 (stereo not drawn) | -1.84%
25 | CC1CCCN(C(=O)Cn2c(=O)oc3cc(S(=O)(=O)N4CCCCC4C)ccc32)C1 (stereo not drawn) | 0.0944%
26 | CC(C)(C)OC(=O)N1CCC(C(=O)Nc2cccc(C(=O)NCCc3ccccc3)c2)CC1 | -16.9%
27 | CCCCN(C(=O)CSCc1ccc(C)cc1)c1c(N)n(Cc2ccccc2)c(=O)[nH]c1=O | -1.45%
28 | COc1ccc2[nH]c(C)c(CCN(Cc3cccs3)C(=S)Nc3ccccc3OC)c2c1 | 57.4% (active)
29 | CC(=O)C1C(c2ccc(Cl)cc2)NC(=O)NC1(O)C(F)(F)F (stereo not drawn) | 57.4% (active)
30 | C=C(C)Cn1c(N2CCCC2)nc2c1c(=O)[nH]c(=O)n2C | -3.28%
31 | Oc1cccc(CCc2ccccn2)c1 | 7.91%
32 | CN(CCc1ccccc1)C(=O)c1cccc(NC(=O)Cc2cccc(NC(=O)C3CCCN(C(=O)CCc4ccccc4)C3)c2)c1 (stereo not drawn) | 0.419%
33 | CCN1C[C@@H]2[C@@H]3C(=O)N(Cc4ccccc4)C(=O)[C@@H]3[C@](C)(C1=O)N2C(=O)c1ccc(C(C)(C)C)cc1 | -5.8%
34 | Nc1nonc1-n1nnc(C(=O)N/N=C\c2ccncc2)c1CN1CCCCC1 | 77.4% (active)
35 | CN(c1ccc(O)cc1)c1nc(-c2cccnc2)cs1 | 3.73%
36 | CN(C(=O)c1cccc(NC(=O)Cc2ccc(NC(=O)C3CCCN(C(=O)C4CCCC4)C3)cc2)c1)C1CCC1 (stereo not drawn) | 2.93%
37 | O=C(O)C(c1cccs1)C1(O)CCCCC1 (stereo not drawn) | 2.77%
38 | COc1ccc(Nc2ccc3ccccc3c2)cc1 | -0.0929%
39 | CCOc1cccc(/C=N/N2C(=O)CSC2=S)c1O | 6.88%
40 | Nc1nc(NCCCN2CCOCC2)nc(Nc2ccccc2)c1[N+](=O)[O-] | 67.2% (active)
41 | COc1cccc2cc(-c3cc(=O)oc4cc(C)c(O)cc34)oc12 | -4.38%
42 | COc1ccccc1C(=O)Nn1c(-c2cccs2)nc2ccccc2c1=O | 32.3%
43 | CCN1CCC(O)(/C=C/c2ccc(C)cc2)C(C(=O)/C=C/c2ccc(C)cc2)C1 (stereo not drawn) | -5.12%
44 | COc1cc(OC)cc(-c2cc3ccc(F)cc3cn2)c1 | 13.1%

Row | Structure (SMILES) | inhibition
45 | CC(C)Cn1cnc2c(SCc3ccc(Cl)cc3)nc(N)nc21 | 7.52%
46 | O=C1NCC(c2ccccc2)(c2ccccc2)C(=O)N1 | -4.54%
47 | CN1c2ccc(C=O)c3c(C=O)ccc(c23)N(C)C1(C)C | 91.2% (active)
48 | CCOC(=O)C1C(c2ccc(O)cc2)NC(=O)NC1(O)C(F)(F)F (stereo not drawn) | 2.32%
49 | c1ccc(C(=NNc2nc3ccccc3s2)c2ccccn2)cc1 | 12.7%
50 | Oc1ccc(-c2nc3ccccc3nc2-c2ccc(O)cc2O)c(O)c1 | 76.3% (active)
51 | O=C(c1cccc(S(=O)(=O)N2CCCCCC2)c1)N1CCN(Cc2ccccc2)CC1 | -0.662%
52 | O=[N+]([O-])c1ccccc1/C=N/n1c(COc2ccccc2)n[nH]c1=S | -1.54%
53 | O=[N+]([O-])c1cc(Br)c(O)c(/C=N/Nc2nc3ccccc3s2)c1 | 32.7%
54 | CC(C)OC(=O)c1ccc(NCc2cc(O)ccc2O)cc1Cl | 0.287%
55 | Oc1[nH]c2ccccc2c1N=Nc1c(F)c(F)c(F)c(F)c1F | 4.41%
56 | COc1ccccc1N(CC(=O)Nc1c(C)n(C)n(-c2ccccc2)c1=O)S(=O)(=O)c1ccccc1 | 8.43%
57 | CCOC(=O)COc1cc(O)c2c(=O)cc(-c3ccccc3)oc2c1 | -1.6%
58 | O=[N+]([O-])c1ccc(NCCCN2CCOCC2)c(Cl)c1 | 0.781%
59 | COc1ccc(CNCCCn2cnc3c(OCc4ccccc4)ncnc32)cc1 | 6.66%
60 | O=C(NCCC1=CCCCC1)c1ccc(-n2cncn2)cc1 | 4.88%
61 | O=C1OCC2=C1C(c1ccc(Cl)cc1)c1cc3c(cc1O2)OCO3 (stereo not drawn) | -1.45%
62 | O=[N+]([O-])c1ccc(NS(=O)(=O)c2ccccc2)c(Cl)c1 | -7.67%
63 | COC(=O)C1=C(C)N(Cc2ccccc2)C(=NCCCOC(C)C)N[C@H]1c1ccccc1 | -6.8%
64 | COc1ccc(S(=O)(=O)N2CCc3ccccc32)cc1C(=O)Nc1cc(S(C)(=O)=O)ccc1Cl | -1.51%
65 | Cc1ccc(/C=C(\C#N)C(=O)Nc2cccc3ncccc23)o1 | 84.4% (active)
66 | Cc1cc(/C=N/Nc2ccc([N+](=O)[O-])cn2)c(C)n1-c1cccc(C(=O)O)c1 | 50.2% (active)

Row | Structure (SMILES) | inhibition
67 | CCOC(=O)c1ccccc1OC(=O)Oc1ccccc1C(=O)OCC | 4.02%
68 | O=C1C2C3C=CC(C3)C2C(=O)N1c1ncc([N+](=O)[O-])s1 (stereo not drawn) | -1.64%
69 | O=C1NC(=O)C(CCc2ccccc2)(c2ccccc2)N1 (stereo not drawn) | -4.85%
70 | O=C(NN=Cc1ccccc1O)NN=Cc1ccccc1O | 6.12%
71 | Nc1nonc1-n1nnc(C(=O)N/N=C/c2ccccc2O)c1CN1CCCC1 | 14.8%
72 | O=C(COC(=O)c1ccc(F)cc1)Nc1ccc2c(c1)OCO2 | -0.789%
73 | CC(=O)Nc1cccc(C(=O)OCC(=O)c2ccc3c(c2)OCO3)c1 | 69.4% (active)
74 | CCCN(C(=O)COC(=O)CNS(=O)(=O)c1ccc(NC(C)=O)cc1)C1CCS(=O)(=O)C1 (stereo not drawn) | 7.58%
75 | CCOC(=O)[C@H]1[C@H]2COc3ccc(Br)cc3[C@@H]2N2C(=O)CN(C)C(=O)[C@@]12C | -7.39%
76 | CCOCCCNC(=O)C(NC(=O)c1ccc(=O)[nH]c1)c1ccc(C)cc1 (stereo not drawn) | 4%
77 | COc1ccc2oc(C)c(NC(C)=O)c2c1 | 1.53%
78 | C[n+]1cccc(C(=O)O)c1 | 0.48%
79 | COc1ccc(Oc2cn[nH]c2-c2ccc(OC)cc2O)cc1 | 11.8%
80 | CCOC(=O)Cn1c(=O)n(Cc2ccc(OC)cc2)c(=O)c2cccnc21 | 2.78%
81 | COc1ccc(Nc2nc(-c3cccnc3)nc3ccccc23)cn1 | 24.1%
82 | O=C(OCC1OC(Oc2ccc(O)cc2)C(O)C(O)C1O)c1ccccc1 (stereo not drawn) | 13.6%
83 | O=C1/C(=C/c2ccc3c(c2)OCO3)Oc2cc(OCC(=O)N3CC(O)C[C@H]3C(=O)O)ccc21 (stereo partly drawn) | 70.2% (active)
84 | CC(=O)Oc1cccc(C(=O)Nc2ccccc2NC(=O)c2cccc(OC(C)=O)c2)c1 | -0.37%
85 | O=C(OC12CC3CC(CC(C3)C1)C2)c1ccc(NCc2cc(O)ccc2O)cc1 | 1.7%
86 | O=C(NNC(=O)c1ccccc1O)c1ccccc1O | -1.63%
87 | CCC1([N+](=O)[O-])COC(c2ccc(C(C)C)cc2)OC1 (stereo not drawn) | -3.06%
88 | COc1ccc(CNCCCNCc2ccc(OC)c(OC)c2)cc1OC | -3.55%
